The values that follow come from PubChem BioAssay (NCATS).

Test [1] is described as follows: NFAT Signaling Pathway (AID 444).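 Further: carbachol stimulus at about its EC50 of 1 µM final; on the % scale 0 is the no-effect control and ±100 the full control effect.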 Conditions: Jurkat NFAT-bla M1, carbachol, beta-lactamase ratio, 5 h; at 17.2 µM (top of the series) unless noted. An outline of the steps:
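Jurkat cells with NFAT-driven β-lactamase reporter and co-expressed M1 receptor, stimulated with carbachol (final 1 uM, ~EC50), compound titration, 5 h at 37 °C. CCF4 loaded 1 h at RT; 460/530 nm ratio gave %activity and AC50.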

A short description of test [2]: Stat Signaling Pathway (AID 446).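 Further: ME-180 cervical cancer cells given 40 pM IL-6 alongside compound; SIE-controlled beta-lactamase reporter measured as 460/530 nm FRET emission ratio; on the % scale 0 is the no-effect control and ±100 the full control effect.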 Conditions: ME-180 (cervical carcinoma) SIE beta-lactamase reporter, IL-6 stimulated, 5 h; at 17.2 µM (top of the series) unless noted. The procedure, abridged:
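Overnight-plated ME-180 cells bearing a STAT Inducible Element beta-lactamase reporter; 5 h co-exposure to compound and 40 pM IL-6; values normalized to 300 pM IL-6 and 125 nM JAK inhibitor controls.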

Test [3] concerns the target Glucocorticoid receptor (Homo sapiens) (UniProt P04150). Put plainly: GR-GFP Redistribution (AID 450;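 active means compounds whose dose series gives a full or clear partial fitted curve of increased nuclear translocation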; further: potency means the concentration at half of the fitted maximal effect).

A number with no mark means an inactive call. Inconclusive results are not listed. Activity calls are given as the source filed them. Unless noted, the call rests on the fitted dose curve; in most records, active means well fitted curve in either direction with a large enough effect (not every such curve was filed as active); inconclusive means small, poorly fitted or top-dose-only effect, or another doubt; inactive means flat fitted curve, though single readings scatter.

Chain of Glucocorticoid receptor (Homo sapiens) (P04150 whole entry, looked up): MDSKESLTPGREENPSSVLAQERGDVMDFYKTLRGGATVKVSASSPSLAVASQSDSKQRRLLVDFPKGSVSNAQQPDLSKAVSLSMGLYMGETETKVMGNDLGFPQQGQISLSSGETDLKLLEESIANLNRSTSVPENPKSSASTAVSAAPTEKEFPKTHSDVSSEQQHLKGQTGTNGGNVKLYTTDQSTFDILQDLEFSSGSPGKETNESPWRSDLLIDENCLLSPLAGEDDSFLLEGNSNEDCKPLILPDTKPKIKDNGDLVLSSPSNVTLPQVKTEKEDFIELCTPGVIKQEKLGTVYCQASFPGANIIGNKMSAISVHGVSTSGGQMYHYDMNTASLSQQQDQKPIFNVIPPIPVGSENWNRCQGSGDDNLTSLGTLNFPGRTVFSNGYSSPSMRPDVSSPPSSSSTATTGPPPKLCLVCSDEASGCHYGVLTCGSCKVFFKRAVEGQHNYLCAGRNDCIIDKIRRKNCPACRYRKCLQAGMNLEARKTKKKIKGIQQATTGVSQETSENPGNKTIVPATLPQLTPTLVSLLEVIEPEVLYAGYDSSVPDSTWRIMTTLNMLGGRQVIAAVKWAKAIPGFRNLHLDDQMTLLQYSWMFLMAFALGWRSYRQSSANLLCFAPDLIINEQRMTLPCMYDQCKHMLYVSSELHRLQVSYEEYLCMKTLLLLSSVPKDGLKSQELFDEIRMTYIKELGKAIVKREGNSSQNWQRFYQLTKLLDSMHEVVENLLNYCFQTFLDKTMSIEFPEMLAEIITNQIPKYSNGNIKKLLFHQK

Take `CCOC(=O)CSc1nc(N)c2c3c(sc2n1)CCCC3`: in test [1], the activity change, negative = inhibition is -14.4%. Also, the activity, negative = inhibition in test [2] is -14.2%. Further, in test [3], the Potency is over 20.6 µM.
As for `CCCc1[nH]nc2c1C(c1c(C)nn(-c3ccccc3)c1Cl)C(C#N)=C(N)O2` (configuration not stated), in test [1], the activity change, negative = inhibition was 14.9%. Moreover, the activity, negative = inhibition in test [2] was -29.6%. In test [3], the Potency was over 20.6 µM.
Consider `Cc1ccc(C(=O)CSC2=C(C#N)C(c3ccco3)C3=C(CCCC3=O)N2)cc1` (configuration not stated), for which the activity change, negative = inhibition in test [1] is -8.28%. Further, the activity, negative = inhibition in test [2] is -22.5%. In test [3], the Potency is over 20.6 µM.
Taken in the same sequence, the figures for `Cn1c(=O)c2c(nc(Oc3ccc4c(c3)OCO4)n2Cc2ccc(Br)cc2)n(C)c1=O` were -5.35%, -4.55% and over 20.6 µM.
Taken in the same sequence, the figures for `CCOC(=O)C1CCN(c2nc3ccccc3nc2C(C#N)C(=O)OC(C)C)CC1` (configuration not stated) were 8.02%, -8.74% and over 20.6 µM.
Taken in the same sequence, the figures for `Nc1c(Br)cc2oc(-c3ccccc3)nc2c1Br` were 4.7%, 14.6% and over 20.6 µM.
On to `CCCSc1nnc(NC(=O)Nc2ccccc2)s1`, for which the activity change, negative = inhibition in test [1] was -25.9%. In addition, the activity, negative = inhibition in test [2] is -19.6%. In addition, the Potency in test [3] was over 20.6 µM.
Taken in the same sequence, the figures for `COC(=O)c1ccc(-c2sc3nc(N4CCOCC4)c4c(c3c2N)CCCC4)o1` were -5.04%, -5.83% and over 20.6 µM.
Taken in the same sequence, the figures for `CCCc1[nH]nc2c1C(c1cccc(OC)c1)C(C#N)=C(N)O2` (configuration not stated) were 1.34%, -24.8% and over 20.6 µM.
Taken in the same sequence, the figures for `CCC[C@@H]1C[C@@H](C(=O)N[C@H]([C@@H](C)O)[C@H]2O[C@H](SC)[C@H](O)[C@@H](O)C2O)N(C)C1` (some centres not stated) were 8.75%, -0.0835% and over 20.6 µM.
Consider `CC(=NC1CCCC1)c1c(C)[nH]n(-c2nc3ccccc3s2)c1=O`, for which the activity change, negative = inhibition in test [1] was -20.1%. For the same compound, in test [2], the activity, negative = inhibition was -8.78%. Moreover, in test [3], the Potency is over 20.6 µM.
Taken in the same sequence, the figures for `CNC(=O)c1cc2c(ccc3ccccc32)oc1=N` were -5.77%, 13.1% and over 20.6 µM.
Taken in the same sequence, the figures for `Cc1nc2oc(C(=O)c3ccc(Br)cc3)c(N)c2c2c1COC(C)(C)C2` were 27.3%, 0.926% and over 20.6 µM.
Taken in the same sequence, the figures for `Brc1cccc(-c2cnc3n2CCCCC3)c1` were -87.3% (active), -10.7% and over 20.6 µM.
As for `CCCSC1=C(C#N)C(c2ccc(OC)cc2)C2=C(CC(C)(C)CC2=O)N1` (configuration not stated), the activity change, negative = inhibition in test [1] was -24.7%. In addition, in test [2], the activity, negative = inhibition was -13%. For the same compound, the Potency in test [3] was over 20.6 µM.
Taken in the same sequence, the figures for `Cc1ccc(-c2nnc(-c3ccccc3)o2)cc1Br` were -13.3%, 27.2% and over 20.6 µM.
Taken in the same sequence, the figures for `COc1ccc(C2/C(=C(/O)c3ccc(OC(C)C)cc3)C(=O)C(=O)N2CCCN2CCOCC2)cc1` (configuration not stated) were -1.06%, -10.9% and over 20.6 µM.
Taken in the same sequence, the figures for `COc1ccccc1-c1nnc2sc(C3CCCCC3)nn12` were -6.47%, 8.63% and over 20.6 µM.
Take `CC(C)(C)n1cnc2cc(NS(=O)(=O)c3ccc(Br)cc3)ccc21`: the activity change, negative = inhibition in test [1] was -27.1%. In test [2], the activity, negative = inhibition is -28%. Besides, the Potency in test [3] is over 20.6 µM.
